Compounds without any hit were thinned out: in the full panel of roughly 83,000, 20% have a hit.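 Cells were grown in 96-well plates and exposed to the test compound at a single concentration for 48 hours; results are reported as percent growth, with values below 10 considered active.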 Values without a mark were called inactive. Active and inactive are the calls of the source.

Some test systems named below: SR leukemia; RPMI-8226 leukemia; OVCAR-8 ovarian; OVCAR-5 ovarian; OVCAR-4 ovarian; SK-OV-3 ovarian; IGROV1 ovarian; OVCAR-3 ovarian; HS 578T breast; NCI/ADR-RES ovarian.
Holding throughout (assay): NCI-60 one-dose screen, 48 h (100 = growth as untreated, 0 = no growth, -100 = all killed)
Conditions in all cases: 10 µM unless noted

With `Oc1c(Cl)cc(Cl)c(Cl)c1Cc1c(O)c(Cl)cc(Cl)c1Cl`, the growth with SR leukemia was 63.9%; in the test with RPMI-8226 leukemia, 6.95% (active); in the test with OVCAR-8 ovarian, 7.43% (active); in the test on OVCAR-5 ovarian, 39.4%; in the test with OVCAR-4 ovarian, 29.5%; in the test with SK-OV-3 ovarian, 19.1%. Moreover, the growth is 25.1% in the test on IGROV1 ovarian, 10.8% in the test with OVCAR-3 ovarian, -1.24% (active) in the test on HS 578T breast and 3.82% (active) in the test with NCI/ADR-RES ovarian.
Consider `O=C1CNc2cc(Cl)ccc2N1`, for which the growth with SR leukemia is 94.7%; in the test with RPMI-8226 leukemia, 103%; in the test on OVCAR-8 ovarian, 99.7%; in the test with OVCAR-5 ovarian, 102%; in the test on OVCAR-4 ovarian, 115%; with SK-OV-3 ovarian it was 106%. Further, the growth is 103% with IGROV1 ovarian, 108% in the test with OVCAR-3 ovarian and 97.4% in the test on HS 578T breast.
As for `O=C1c2cc3c(cc2-c2c1c1ccc(Cl)cc1c(=O)n2CCCNCCO)OCO3`, the growth with SR leukemia was -43.8% (active); in the test with RPMI-8226 leukemia, -30.5% (active); in the test on OVCAR-8 ovarian it was -64.7% (active); with OVCAR-5 ovarian, -78.8% (active); with OVCAR-4 ovarian, -64.8% (active); with SK-OV-3 ovarian, -8.64% (active). Further, the growth in the test on IGROV1 ovarian is -66.7% (active); in the test with OVCAR-3 ovarian it was -81.1% (active); with HS 578T breast it was -49.6% (active).
As to `C/C(=C\CCc1ccsc1)CC/C=C(\C)CCCN1CCSCC1`, the growth with SR leukemia is 53.6%; in the test with RPMI-8226 leukemia, 58%; in the test on OVCAR-8 ovarian it was 99.9%; with OVCAR-5 ovarian, 94.8%; in the test on OVCAR-4 ovarian, 84.3%; with SK-OV-3 ovarian, 93.1%. Moreover, the growth in the test on IGROV1 ovarian is 94.1%; in the test with OVCAR-3 ovarian it was 82.3%; with HS 578T breast, 93.2%; with NCI/ADR-RES ovarian it was 84.9%.
`O=C1C2C(C(=O)N1CC[Se][Se]CCN1C(=O)C3C(C1=O)[C@H]1C=C[C@@H]3C1)[C@H]1C=C[C@@H]2C1` (some centres not stated): the growth in the test with SR leukemia was 4.3% (active); in the test with RPMI-8226 leukemia, -43.7% (active); in the test on OVCAR-8 ovarian it was -80.7% (active); in the test with OVCAR-5 ovarian it was -15.4% (active); in the test with OVCAR-4 ovarian, -33.3% (active); in the test with SK-OV-3 ovarian it was -50% (active). The growth was -47.2% (active) in the test on IGROV1 ovarian, -58% (active) in the test on OVCAR-3 ovarian and -11.4% (active) in the test on HS 578T breast.
Regarding `C[N+]1(C)C2CC[C@@H]1CC(OC(=O)C(O)c1ccccc1)C2` (some centres not stated), the growth is 115% with SR leukemia; 93.9% in the test with RPMI-8226 leukemia; 108% with OVCAR-8 ovarian; 106% in the test with OVCAR-5 ovarian; 110% with OVCAR-4 ovarian; 117% with SK-OV-3 ovarian. The growth was 103% in the test with IGROV1 ovarian, 121% with OVCAR-3 ovarian, 119% in the test with HS 578T breast and 103% with NCI/ADR-RES ovarian.
`CCN(Cc1cccc(S(=O)(=O)[O-])c1)c1ccc(C(=C2C=CC(=[N+](CC)Cc3cccc(S(=O)(=O)O)c3)C=C2)c2ccccc2S(=O)(=O)O)cc1`: the growth with SR leukemia is 95.6%; in the test on RPMI-8226 leukemia, 100%; in the test on OVCAR-8 ovarian it was 104%; in the test with OVCAR-5 ovarian, 94.5%; with OVCAR-4 ovarian it was 93.4%; in the test on SK-OV-3 ovarian, 102%. For the same compound, the growth in the test with IGROV1 ovarian was 110%; with OVCAR-3 ovarian, 102%; in the test with HS 578T breast, 106%; in the test on NCI/ADR-RES ovarian, 102%.
`Oc1ccc(/C=N/Nc2nc3ccccc3s2)c(O)c1`: the growth in the test on SR leukemia is 6.63% (active); with RPMI-8226 leukemia, 37.4%; in the test with OVCAR-8 ovarian, 26.6%; in the test with OVCAR-5 ovarian, 47.1%; with OVCAR-4 ovarian, 21.5%; in the test on SK-OV-3 ovarian, 8.68% (active). The growth with IGROV1 ovarian is 22.3%; in the test with OVCAR-3 ovarian, 18.6%; in the test on HS 578T breast, 49.2%; with NCI/ADR-RES ovarian, 17.7%.
For the compound `O=CN1N=C(c2ccc(Nc3ccnc4cc(Cl)ccc34)cc2)CC1c1ccc(Cl)cc1` (configuration not stated), the growth with SR leukemia was -23.3% (active); in the test on RPMI-8226 leukemia it was 4.55% (active); in the test on OVCAR-8 ovarian, 33.1%; in the test with OVCAR-5 ovarian, 41.9%; in the test with OVCAR-4 ovarian, 38.1%; with SK-OV-3 ovarian, 4.28% (active). Besides, the growth was 27.3% with IGROV1 ovarian, -24.1% (active) in the test with OVCAR-3 ovarian, 28.1% in the test on HS 578T breast and 0.514% (active) with NCI/ADR-RES ovarian.
As for `C[C@]12CCC(=O)C=C1CCC1C2[C@@H](O)C[C@@]2(C)C1CC[C@]2(O)C(=O)COC(=O)CCC(=O)O` (some centres not stated), the growth with SR leukemia is 105%; in the test with RPMI-8226 leukemia it was 63.6%; with OVCAR-8 ovarian it was 95.6%; in the test with OVCAR-5 ovarian, 99.4%; in the test on OVCAR-4 ovarian, 102%; in the test on SK-OV-3 ovarian, 89%. Also, the growth in the test with IGROV1 ovarian is 93.6%; in the test with OVCAR-3 ovarian, 123%; in the test on HS 578T breast, 138%; in the test with NCI/ADR-RES ovarian it was 95.7%.
Regarding `FCc1ncc(-c2ccc(C(F)(F)F)cc2)c(NC2CCCCCC2)n1`, the growth is -18% [100 µM] (active) with SR leukemia; 4.24% [100 µM] (active) in the test on RPMI-8226 leukemia; 15.8% [100 µM] in the test with OVCAR-8 ovarian; 32.7% [100 µM] in the test with OVCAR-5 ovarian; 27.2% [100 µM] in the test on OVCAR-4 ovarian; 46.1% [100 µM] in the test on SK-OV-3 ovarian. Also, the growth was 27.2% [100 µM] in the test with IGROV1 ovarian, -85% [100 µM] (active) in the test with OVCAR-3 ovarian, 41.4% [100 µM] with HS 578T breast and 18.4% [100 µM] in the test on NCI/ADR-RES ovarian.
For `COC(=O)[C@H](CCCCNC(=O)OCc1ccccc1)NC(=O)[C@@H](NC(=O)Nc1cc(C(F)(F)F)cc(C(F)(F)F)c1)C(C)C`, the growth was -23.3% [100 µM] (active) in the test on SR leukemia; -20.6% [100 µM] (active) in the test on RPMI-8226 leukemia; -22.1% [100 µM] (active) with OVCAR-8 ovarian; 41.6% [100 µM] in the test with OVCAR-5 ovarian; -68.8% [100 µM] (active) with OVCAR-4 ovarian; -23.4% [100 µM] (active) in the test with SK-OV-3 ovarian. Further, the growth in the test on IGROV1 ovarian was -61% [100 µM] (active); with OVCAR-3 ovarian, -92.5% [100 µM] (active); with HS 578T breast it was -1.7% [100 µM] (active); in the test on NCI/ADR-RES ovarian it was 60.4% [100 µM].
Regarding `Cc1cc2c(cc1C)[n+](Cc1ccc3ccccc3n1)cn2Cc1ccc2ccccc2n1`, the growth in the test on SR leukemia is -20.2% (active); with RPMI-8226 leukemia it was -30.7% (active); in the test with OVCAR-8 ovarian, 6.48% (active); with OVCAR-5 ovarian, 23.6%; in the test with OVCAR-4 ovarian it was 8.38% (active); with SK-OV-3 ovarian, 0.95% (active). For the same compound, the growth is -4.22% (active) in the test on IGROV1 ovarian, 3.63% (active) in the test with OVCAR-3 ovarian, 27.3% with HS 578T breast and 96.4% in the test on NCI/ADR-RES ovarian.

These data come from PubChem BioAssay (NCI).
